Consider 17 molecules from PubChem BioAssay (NCATS).

Inconclusive results are not listed. The source made the active and inactive calls. Calls come from the whole dose curve; as a rule, active = well fitted inhibition curve with a large enough effect; inconclusive = small, poorly fitted or top-dose-only effect; inactive = flat fitted curve, though single readings scatter.

The assay relates to HACAT. Description: qHTS assay to identify novel small-molecules to repurpose for Merkel cell carcinoma treatment (AID 1296009). Note: nearly all actives have a fitted effect of over 60% in size. As to conditions: MCC and control cell lines, CellTiter-Glo viability, 72 h; at 44.8 µM (top of the series) unless noted. An outline of the steps:
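Dose-response viability screen; 72 hr exposure at 37 degree celsius; CellTiter-Glo added, 10 min room temperature, luminescence read; RLUs scaled between no-cell and DMSO wells.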
With `CCCN[C@H]1CCc2nc(N)sc2C1`, the molecule was called inactive.
Under `CCOCC(O)COc1ccc(NC(=O)CC[S+](C)C)cc1` (configuration not stated) stands “inactive”.
In the case of `COc1cc(NS(=O)(=O)c2ccc(N)cc2)nc(OC)n1`, the result was inactive.
On to `COC(=O)Nc1nc2ccc(C(=O)c3ccccc3)cc2[nH]1`, for which the result was inactive.
Under `CCCc1cc(C(N)=S)ccn1` stands “inactive”.
Consider `O=C(O)c1cn(C2CC2)c2cc(N3CCNCC3)c(F)cc2c1=O`, for which the call was inactive.
For the molecule `O=C(O)CCn1c2c(c3ccccc31)C[C@H](NS(=O)(=O)c1ccc(F)cc1)CC2`, the molecule was classed as inactive.
On to `Cc1noc(NS(=O)(=O)c2ccc(N)cc2)c1C`, for which the molecule was called inactive.
Consider `CCn1cc(C(=O)O)c(=O)c2cc(F)c(N3CCN(C)CC3)cc21`, for which the outcome was “inactive [at 17.4 µM]”.
For `O=C(O)CSCC(=O)NC1CCSC1=O` (configuration not stated), the molecule was called inactive.
As to `CN(C)CCc1c[nH]c2ccc(CS(=O)(=O)N3CCCC3)cc12`, the call was inactive.
Regarding `CO[C@@H]1[C@@H](OC(N)=O)[C@@H](O)[C@H](Oc2ccc3c(O)c(NC(=O)c4ccc(O)c(CC=C(C)C)c4)c(=O)oc3c2C)OC1(C)C`, the outcome was inactive.
For the molecule `CCOc1cc(N)c(Cl)cc1C(=O)NCC1CN(Cc2ccc(F)cc2)CCO1` (configuration not stated), the result was inactive.
Consider `CCC(=O)O[C@]1(C(=O)SCF)[C@H](C)C[C@H]2[C@@H]3C[C@H](F)C4=CC(=O)C=C[C@]4(C)[C@@]3(F)[C@@H](O)C[C@@]21C`, for which the outcome was inactive.
For the molecule `Cc1oc(=O)oc1CN1CCN(c2cc3c(cc2F)c(=O)c(C(=O)O)c2n3C(C)S2)CC1` (configuration not stated), the result was inactive.
With `OC(Cn1cncn1)(Cn1cncn1)c1ccc(F)cc1F`, the molecule was classed as inactive.
`O=NN(CCCl)C(=O)NC1CCCCC1`: the molecule was called inactive.
